Screens deposited in PubChem BioAssay by National Center for Advancing Translational Sciences (NCATS).
Lassa entry inh: blocks Lassa virus binding to or entry into cells; Lassa virus pseudotype entry inhibition, cell reporter; Potency, µM (titrated, usually from 37.9 µM), actives largely listed as inhibitors; hit rate 1.2% among 300,000; calls by dose curve; tested in HEK293 cells; note: nearly all actives have a fitted effect of over 50% in size
Pf growth 96h: P. falciparum growth inhibition at 96 hour, primary screen for plastid delayed-death inhibitors. P. falciparum luciferase reporter growth, 96 h. Potency, µM (series often up to 28.7 µM), hits mostly inhibitors. AID 504834. hit rate 6.9% among 320,000
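Compounds incubated with erythrocytes infected by luciferase-expressing P. falciparum (2% hematocrit, 0.05% parasitemia final) for 96 hours, 37 C in 5% CO2. Growth inhibition scored as decreased luciferase luminescence.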
Marburg entry inh: Marburg virus entry inhibition. Potency, µM (highest dose often 37.8 µM), hits mostly inhibitors. AID 540276. Marburg virus pseudotyped entry inhibition, cell reporter. hit rate 1.8% among 300,000; calls by dose curve; tested in HEK293 cells
Pf growth 48h: inhibits P. falciparum growth in the first generation, 48 h | hit rate 5.9% among 310,000 | Potency, µM (top dose mostly 28.7 µM), actives largely listed as inhibitors | P. falciparum luciferase growth in erythrocytes, 48 h
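Erythrocytes infected with P. falciparum carrying an integrated firefly luciferase reporter (2% hematocrit, 0.1% parasitemia final) were exposed to compounds in RPMI 1640 with 0.5% Albumax at 37 C, 5% CO2. Growth inhibition was scored as reduced luminescence.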
HCMV antiviral: inhibitors of human cytomegalovirus; hit rate 4.5% among 410,000; HFF cells, HCMV-luciferase reporter, 72 h; hits give low values; activity change, negative = inhibition, % at 57.5 µM; in the data active = activity change below about -60%; inconclusive = no clear call, values can overlap the other calls; inactive = above about -39%
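Two-dose cell screen: HFF monolayers treated with compounds and infected with luciferase-expressing HCMV at 1 PFU/cell, 72 h at 37C, then lysed for luciferase measurement.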
HCV inhibitor: HCV inhibition | Huh7.5.1 HCVcc-Cre infection, luciferase reporter, 44 h | Potency, µM (highest dose often 41.8 µM), actives largely listed as inhibitors | hit rate 3.4% among 340,000
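Cells seeded at 1,000/well and cultured 4 h, then compounds added followed by HCVcc-Cre virus (~0.5 moi). After 44 h further culture, luciferase substrate was added, plates held 15 min at room temperature, and luminescence read for 15 sec.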
Hits are given with their value; [ ] = another dose, or the depositor's remark. Rows were chosen to be rich in hits. Some 14% of all compounds tested hit in one or more screens of this group. Unless noted, calls come from the whole dose curve; as a rule, active = well fitted inhibition curve with a large enough effect; inconclusive = small, poorly fitted or top-dose-only effect, or another doubt; inactive = no such curve, though single readings can be large or run the other way.

How did Cc1cc(C(=O)NCCc2ccc(S(N)(=O)=O)cc2)no1 do in these assays?
Lassa entry inh: inactive; Pf growth 96h: inactive; Marburg entry inh: inactive; Pf growth 48h: inactive; HCMV antiviral: inactive; HCV inhibitor: inactive

What do the screens show for `COc1ccc2nc(/C(C#N)=C\c3ccc(Oc4ccc([N+](=O)[O-])cn4)cc3)[nH]c2c1`?
Lassa entry inh: inactive; Pf growth 96h: inconclusive; Marburg entry inh: inconclusive; Pf growth 48h: 14.7µM; HCMV antiviral: inconclusive; HCV inhibitor: inconclusive

How did CCOc1ccc(NC(=O)C(=O)NCCc2ccccc2)cc1 do in these assays?
Lassa entry inh: inactive; HCMV antiviral: inactive

Results for O=C(C1CCC(Cn2c(=S)[nH]c3ccccc3c2=O)CC1)N1CCN(c2ccccn2)CC1 (stereo not given) ?
Lassa entry inh: inconclusive; Pf growth 96h: 11.7µM; Marburg entry inh: inactive; Pf growth 48h: inactive; HCMV antiviral: -91.1; HCV inhibitor: 12.6µM

How did CCCc1nc(-c2cc3ccc(C)cc3[nH]c2=O)no1 do in these assays?
Lassa entry inh: inactive; Pf growth 96h: 3.7µM; Marburg entry inh: inactive; Pf growth 48h: inactive; HCMV antiviral: inconclusive; HCV inhibitor: inactive

How did O=C(COC(=O)c1cc[n+]([O-])cc1)Nc1cccc(Cl)c1Cl do in these assays?
Lassa entry inh: inactive; Pf growth 96h: inactive; Marburg entry inh: inactive; Pf growth 48h: 12µM; HCMV antiviral: inactive; HCV inhibitor: inactive

How did Cc1oc2cc3oc(=O)c(CCC(=O)NCCCN4CCOCC4)c(C)c3cc2c1C do in these assays?
Pf growth 96h: inconclusive; Pf growth 48h: inactive; HCMV antiviral: inactive; HCV inhibitor: 1.58µM

What do the screens show for `CC(=O)c1cccc(NC(=O)C(=O)Nc2cccc3ccccc23)c1`?
Lassa entry inh: inactive; Pf growth 96h: inconclusive; Marburg entry inh: inconclusive; Pf growth 48h: inactive; HCMV antiviral: -60.3; HCV inhibitor: inactive

Results for Cc1nn2c(nc(N3CCCCC3)c3ccccc32)c1C=O ?
Lassa entry inh: inactive; Pf growth 96h: 5.2µM; Marburg entry inh: inconclusive; Pf growth 48h: 3.3µM; HCMV antiviral: inconclusive; HCV inhibitor: inconclusive

How did CN(C)NC1=CC(=[N+]2CCCC2)CC(C)(C)C1 do in these assays?
Lassa entry inh: inactive; Pf growth 96h: inconclusive; Marburg entry inh: inactive; Pf growth 48h: inconclusive; HCMV antiviral: inactive; HCV inhibitor: inactive

How did CC[n+]1c(/C=C/c2ccc(OC)c(OC)c2)ccc2ccccc21 do in these assays?
Pf growth 96h: inactive; Pf growth 48h: 1µM; HCMV antiviral: inactive; HCV inhibitor: inactive

Results for Cn1c(SCC(=O)Nc2ccccc2)nc2ccccc2c1=O ?
Lassa entry inh: inconclusive; Pf growth 96h: inactive; Marburg entry inh: 3.98µM; Pf growth 48h: inconclusive; HCMV antiviral: inconclusive; HCV inhibitor: inconclusive

Results for Cc1cccc(-n2ncc3c2CCCC3NC(=O)c2cccs2)c1C (stereo not given) ?
HCMV antiviral: -75

Results for O=[N+]([O-])c1cccc(N=NN(CCO)c2cccc([N+](=O)[O-])c2)c1 ?
Lassa entry inh: inactive; Marburg entry inh: inactive; Pf growth 48h: inactive; HCMV antiviral: inactive; HCV inhibitor: 1.12µM

What do the screens show for `COc1ccc(N2CCN(C3CCCN(C(=O)CSC)C3)CC2)cc1` (stereo not given)?
Pf growth 96h: inactive; Pf growth 48h: inactive; HCMV antiviral: inconclusive; HCV inhibitor: inactive

How did CC1=C(C(=O)OCc2ccccc2)C(c2ccc(Cl)cc2)NC(=O)N1CCCC(=O)O (stereo not given) do in these assays?
Pf growth 96h: inconclusive; Pf growth 48h: inactive; HCMV antiviral: inactive; HCV inhibitor: inactive

What do the screens show for `O=C(NCc1nc2ccccc2[nH]1)C1=C[C@@H](c2ccc(Br)cc2)C[C@@H](OCCCCO)O1`?
Pf growth 96h: inconclusive; Pf growth 48h: inconclusive; HCMV antiviral: inactive; HCV inhibitor: inconclusive

Results for COc1cc(C(=O)NCc2cccnc2)ccc1OCC(=O)Nc1cccc(C(F)(F)F)c1 ?
Lassa entry inh: inconclusive; Pf growth 96h: inconclusive; Marburg entry inh: inconclusive; Pf growth 48h: inactive; HCMV antiviral: -73.2; HCV inhibitor: inconclusive

Results for CC1=C(C(=O)Nc2ccc(C)cc2C)C(c2cccs2)n2nc(SCc3ccccc3Cl)nc2N1 (stereo not given) ?
Lassa entry inh: inactive; Marburg entry inh: inactive; HCMV antiviral: inactive

How did CCOc1ccc(C(C)=O)cc1COC(=O)CCc1cc(OC)c(OC)c(OC)c1 do in these assays?
Lassa entry inh: inactive; Pf growth 96h: 8.28µM; Marburg entry inh: inactive; Pf growth 48h: inconclusive; HCMV antiviral: inactive; HCV inhibitor: inconclusive

What do the screens show for `C#Cc1ccc([C@H]2C=C(C(=O)Nc3ccccc3)O[C@@H](OCc3ccc(CO)cc3)C2)cc1`?
Pf growth 96h: 7.38µM; Pf growth 48h: 7.38µM; HCV inhibitor: inactive

What do the screens show for `COc1ccc(OCC(=O)NCC(c2ccc(OC)cc2)N2CCCCC2)cc1` (stereo not given)?
Lassa entry inh: inactive; Pf growth 96h: inactive; Marburg entry inh: inactive; Pf growth 48h: inconclusive; HCMV antiviral: inactive; HCV inhibitor: inactive

How did CC1CN(C(=O)Nc2ccc(C(=O)NCc3ccccc3F)cc2)c2ccccc2S1 (stereo not given) do in these assays?
Lassa entry inh: inactive; Marburg entry inh: inactive; HCMV antiviral: inactive

Results for NC(=O)c1ccccc1NC(=O)CCCc1ccccc1 ?
Lassa entry inh: inconclusive; Pf growth 96h: inactive; Marburg entry inh: inconclusive; Pf growth 48h: inactive; HCMV antiviral: inactive; HCV inhibitor: inactive

What do the screens show for `COc1cccc(C(=O)Nc2cccc(-c3ccccc3)c2)c1`?
Pf growth 96h: inactive; Pf growth 48h: inactive; HCMV antiviral: inactive; HCV inhibitor: inconclusive

How did O=C(NCc1ccccn1)c1cc(-c2ccncc2)nc2ccccc12 do in these assays?
Lassa entry inh: inactive; Pf growth 96h: inconclusive; Marburg entry inh: inactive; Pf growth 48h: inconclusive; HCMV antiviral: inactive; HCV inhibitor: inconclusive

How did COc1ccccc1N1CCN(S(=O)(=O)c2cc(Br)cnc2N)CC1 do in these assays?
Lassa entry inh: inconclusive; Pf growth 96h: inconclusive; Marburg entry inh: inactive; Pf growth 48h: inactive; HCMV antiviral: inactive; HCV inhibitor: inactive

What do the screens show for `COc1ccc(C(CC(=O)N2CCCCC2)NC(=O)C(F)(F)F)cc1` (stereo not given)?
Lassa entry inh: inactive; Pf growth 96h: inactive; Marburg entry inh: inactive; Pf growth 48h: inconclusive; HCMV antiviral: inactive; HCV inhibitor: inactive

How did CCC(C)c1ccc2oc(-c3ccc(NC(=O)c4ncn[nH]4)cc3)nc2c1 (stereo not given) do in these assays?
Lassa entry inh: inactive; Marburg entry inh: inconclusive; Pf growth 48h: inconclusive; HCMV antiviral: inactive; HCV inhibitor: inactive

How did COc1ccccc1-n1c(SCC(=O)N2CCc3ccccc32)nc2c(c1=O)SCC2 do in these assays?
Pf growth 96h: inconclusive; Marburg entry inh: inactive; Pf growth 48h: 11.7µM; HCMV antiviral: inactive; HCV inhibitor: inconclusive

What do the screens show for `CCCC(=O)OC[C@H]1CN(C2CCCC2)S(=O)(=O)c2c(Oc3ccc(C(C)(C)C)cc3)cccc2O1`?
HCMV antiviral: inactive

How did CC(C)(C)NC(=O)C1CCN(C(=O)c2ccc(-c3ccccc3)cc2)CC1 do in these assays?
Lassa entry inh: inactive; Marburg entry inh: inactive; Pf growth 48h: 9.28µM; HCMV antiviral: inactive; HCV inhibitor: inconclusive
